Results as given in PubChem BioAssay.
Calls of active or inactive are those of the source.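 Rule for the calls: active = inhibition above 20% together with a positive visual image hit; inconclusive = visual image hit but inhibition not above 20%; inactive = no visual image hit.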

Assay: inhibitors of TNFa-induced NFkB p65 translocation, primary screen, imaging, HUVEC, MLSMR starter and 10KST1 sets (AID 438);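 note: compound added about 3h40 before a 20 min TNFalpha stimulation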;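 for inhibition: signal is the nuclear over cytoplasmic p65 intensity ratio per well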
Conditions: HUVEC TNFa-induced p65 nuclear translocation; cell count: measured here: nuclei count (cytotoxicity indicator), at 2.08 µM; inhibition: at 2 µM, stronger effect = higher value, 0% TNFa-plus-vehicle, 100% no-TNFa wells

Q: For `CCOCCCNC(=O)CS(=O)(=O)Cc1nc(-c2cccc(OC)c2)oc1C`, which cell count is on record?
A: The cell count was 558.

Q: And the inhibition?
A: The inhibition was -43.9% (inactive).

Q: With `Cc1ccc(Br)cc1S(=O)(=O)N1CCN(c2ccccc2)CC1` as the molecule, how does the cell count read?
A: Its cell count is 391.

Q: And the inhibition?
A: Its inhibition is -2.2% (inactive).

Q: Which inhibition does the source give for `Cn1c(=O)c(=O)n(C)c2cc(S(=O)(=O)N3CCN(c4cccc(C(F)(F)F)c4)CC3)ccc21` here?
A: The inhibition was -2.2% (inactive).

Q: And the cell count?
A: Its cell count is 334.

Q: Which inhibition does the source give for `Cc1cccc(N2CCN(C(=O)C3CCCN(S(=O)(=O)c4c(C)noc4C)C3)CC2)c1C` (centres undefined) here?
A: Its inhibition is -2.3% (inactive).

Q: What about the cell count of the same molecule?
A: The cell count was 599.

Q: Which inhibition does the source give for `COc1ccc(-n2c(SCC(=O)N3CCCCC3C)nnc2-c2cccnc2)cc1` (centres undefined) here?
A: Its inhibition is -12.2% (inactive).

Q: And the cell count?
A: The cell count was 584.

Q: For `NCc1cccc(-n2cccn2)c1`, which inhibition is on record?
A: Its inhibition is -8.9% (inactive).

Q: And the cell count?
A: Its cell count is 680.

Q: Which cell count does the source give for `COC(=O)CSC1=C(C#N)C(c2ccccc2)CC(=O)N1` (centres undefined) here?
A: Its cell count is 317.

Q: And the inhibition?
A: The inhibition was 1.5% (inactive).

Q: Which cell count does the source give for `Oc1ccc(N2CCN(C(c3ccncc3)c3nnnn3C3CCCC3)CC2)cc1` (centres undefined) here?
A: The cell count was 661.

Q: What about the inhibition of the same molecule?
A: The inhibition was -18.3% (inactive).

Q: For `CCc1nc2scc(-c3ccccc3)c2c(=O)n1N`, which inhibition is on record?
A: Its inhibition is 10.9% (inactive).

Q: What about the cell count of the same molecule?
A: Its cell count is 414.

Q: Which inhibition does the source give for `CN(Cc1cccs1)C(=O)CCc1ccc(S(=O)(=O)N2CCOCC2)cc1` here?
A: The inhibition was 1% (inactive).

Q: What about the cell count of the same molecule?
A: The cell count was 475.

Q: With `CC1=C(C(N)=O)C(c2ccccn2)n2nc(SCc3ccccc3)nc2N1` (centres undefined) as the molecule, how does the cell count read?
A: The cell count was 624.

Q: And the inhibition?
A: The inhibition was 3.8% (inactive).

Q: What does the source list for `CCOc1ccc(NC(=O)c2ccccc2O)cc1`?
A: inhibition: -1.7% (inactive); cell count: 558

Q: What does the source list for `O=S(=O)(c1ccc2ccccc2c1)N1CCCCC1`?
A: cell count: 424; inhibition: 2.6% (inactive)

Q: For `N#CC1=C(N)OC(c2ccccc2)=C(C#N)C1c1ccc2c(c1)OCO2` (centres undefined), which inhibition is on record?
A: The inhibition was -19.6% (inactive).

Q: And the cell count?
A: Its cell count is 609.

Q: For `Cc1cc(C)c2c(=O)n(CC(=O)NCCCN3CCOCC3)sc2n1`, which inhibition is on record?
A: The inhibition was 8.2% (inactive).

Q: And the cell count?
A: Its cell count is 594.

Q: Which results are given for `COC(=O)CNC(=O)COC(=O)c1cc(Cl)cc(Cl)c1N`?
A: cell count: 473; inhibition: 4.7% (inactive)

Q: With `CCOc1ccc(NCc2nnc(SCC(=O)Nc3cc(C)on3)n2-c2ccccc2OC)cc1` as the molecule, how does the inhibition read?
A: Its inhibition is -9.3% (inactive).

Q: And the cell count?
A: Its cell count is 325.

Q: Which cell count does the source give for `CCN(CC)CCNC(=O)c1ccc(CS(=O)(=O)c2ccc(Br)cc2)o1` here?
A: The cell count was 655.

Q: What about the inhibition of the same molecule?
A: The inhibition was 11.2% (inactive).

Q: With `CCCn1c(=NC(C)=O)c(C#N)cc2c(=O)n3cccc(C)c3nc21` as the molecule, how does the cell count read?
A: The cell count was 462.

Q: And the inhibition?
A: Its inhibition is -0.9% (inactive).

Q: Which cell count does the source give for `CCn1c(=O)c(C(=O)Nc2cccnc2)c(O)c2ccccc21` here?
A: The cell count was 362.

Q: What about the inhibition of the same molecule?
A: The inhibition was 4.1% (inactive).

Q: Which cell count does the source give for `Cc1cccc(C2CC(c3ccccc3)Nc3nc(N)nn32)c1` (centres undefined) here?
A: Its cell count is 626.

Q: And the inhibition?
A: Its inhibition is -3.4% (inactive).

Q: Which results are given for `CCOC(=O)CN1CC23C=CC(O2)C(C(=O)Nc2ccc(C(C)=O)cc2)C3C1=O` (centres undefined)?
A: inhibition: -6.9% (inactive); cell count: 813

Q: Which results are given for `COc1ccccc1CNC(=O)C1CCCN(S(=O)(=O)c2cccc3cccnc23)C1` (centres undefined)?
A: cell count: 783; inhibition: -5.1% (inactive)

Q: Which results are given for `COc1ccc(C2=NO[C@@H]3C(=O)N(c4ccc5c(c4)OCCO5)C(=O)[C@H]23)cc1OC`?
A: inhibition: -17.3% (inactive); cell count: 608

Q: Which results are given for `CCOC(=O)c1ccccc1NC(=O)CSc1nnc(COc2ccccc2C)n1C`?
A: inhibition: 14.9% (inactive); cell count: 667

Q: With `COC(=O)c1sc(N2C(=O)C(O)=C(C(=O)c3ccc(C)o3)C2c2ccc(F)cc2)nc1C` (centres undefined) as the molecule, how does the inhibition read?
A: The inhibition was 3% (inactive).

Q: And the cell count?
A: The cell count was 325.

Q: Which inhibition does the source give for `CCN(CCNC(=O)CS(=O)(=O)Cc1nc(-c2cccc(OC)c2)oc1C)c1ccccc1` here?
A: Its inhibition is -27.6% (inactive).

Q: And the cell count?
A: Its cell count is 644.

Q: With `CN(CCNS(=O)(=O)c1ccc2c(c1)oc(=O)n2C)Cc1ccccc1` as the molecule, how does the cell count read?
A: Its cell count is 739.

Q: What about the inhibition of the same molecule?
A: Its inhibition is -6.7% (inactive).

Q: For `CC1CCN(c2nc3c(c(=O)[nH]c(=O)n3C)n2CCSc2ncccn2)CC1`, which cell count is on record?
A: Its cell count is 548.

Q: And the inhibition?
A: Its inhibition is 0.8% (inactive).

Q: Which cell count does the source give for `COc1cc2c(C)nc(C)c(C#N)c2cc1OC` here?
A: The cell count was 709.

Q: What about the inhibition of the same molecule?
A: The inhibition was -23.3% (inactive).

Q: For `COc1ccc(N(CC(=O)Nc2ccc(F)c(Cl)c2)S(=O)(=O)c2c(C)noc2C)cc1`, which cell count is on record?
A: Its cell count is 372.

Q: And the inhibition?
A: The inhibition was 2.7% (inactive).

Q: For `Cc1nc2ncnn2c(N2CCC(C(=O)NC3CCCC3)CC2)c1Cc1ccccc1`, which cell count is on record?
A: The cell count was 400.

Q: What about the inhibition of the same molecule?
A: The inhibition was 2.7% (inactive).

Q: For `CCC(C)(C)NC(=O)C(c1ccco1)N(C(=O)Cn1nnc2ccccc21)c1ccc2c(c1)OCO2` (centres undefined), which inhibition is on record?
A: The inhibition was -25% (inactive).

Q: And the cell count?
A: The cell count was 497.

Q: With `Fc1cccc(NCc2cn3ccccc3n2)c1` as the molecule, how does the cell count read?
A: Its cell count is 664.

Q: What about the inhibition of the same molecule?
A: The inhibition was -8% (inactive).

Q: What does the source list for `COc1ccccc1N1CCN(Cc2nc(N)nc(Nc3ccc(C)c(Cl)c3)n2)CC1`?
A: inhibition: -1.9% (inactive); cell count: 467

Q: Which cell count does the source give for `COCCCNC(=O)CSc1ccc(Cl)cc1` here?
A: The cell count was 378.

Q: What about the inhibition of the same molecule?
A: The inhibition was -1.8% (inactive).

Q: Which inhibition does the source give for `CS(=O)(=O)NCCSCc1c(F)cccc1Cl` here?
A: Its inhibition is 5.5% (inactive).

Q: What about the cell count of the same molecule?
A: Its cell count is 270.
